{"source": "a collection of fitness landscapes (doi:10.1038/s41467-024-54723-y)", "note": "Whole data set: some 18,000 sequences, median “TetR repression strength (sort-seq, GFP reporter)” near 0.23, cut for the highest 2% near 0.68. What follows is part of a selection rich in the highest values, with near analogues and random picks from the rest.", "data": [{"target": "TetR (class B, Tn10) (UniProt P04483)", "sequence (P04483 whole entry)": "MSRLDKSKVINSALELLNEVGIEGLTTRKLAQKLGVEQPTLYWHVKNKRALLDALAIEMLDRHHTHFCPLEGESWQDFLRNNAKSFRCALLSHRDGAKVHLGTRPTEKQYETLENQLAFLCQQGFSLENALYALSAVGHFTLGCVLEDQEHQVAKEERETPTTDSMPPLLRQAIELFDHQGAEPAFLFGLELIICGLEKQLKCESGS", "experiment": "TetR repression strength (sort-seq, GFP reporter) (relative to tetO2 = 1); higher = stronger repression", "conditions": "E. coli", "in_short": "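Escherichia coli SIG10-MAX cells carried a low-copy plasmid library in which eight operator positions were randomized between a constitutive promoter and sfGFP, and TetR was expressed constitutively. After 5 h of growth at 37 °C in LB with 50 µg/mL chloramphenicol, 10^6 cells were FACS-sorted into 13 fluorescence bins, and each bin was Illumina-sequenced. Repression strength was the top bin index plus one minus the read-weighted mean bin, divided by the value for the unaltered operator. Across three independent transformations, only library members with ≥30 reads in every replicate and a CV ≤0.5 were averaged.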", "values": [{"sequence": "TCCCAAGCAGTGATAGAGA", "TetR repression strength": 0.505}, {"sequence": "TCCCGATCAGTGGCCGAGA", "TetR repression strength": 0.565}, {"sequence": "TCCCTGCGAGTGGTGGAGA", "TetR repression strength": 0.112}, {"sequence": "TCCCGGAAAGTCTAGGAGA", "TetR repression strength": 0.216}, {"sequence": "TCCCCAGCAGTGATAGAGA", "TetR repression strength": 0.186}, {"sequence": "TCCCGCTCAGTTGTAGAGA", "TetR repression strength": 0.421}, {"sequence": "TCCCGGTCAGTCACCGAGA", "TetR repression strength": 0.669}, {"sequence": "TCCCGGTGAGTGAAAGAGA", "TetR repression strength": 0.347}, {"sequence": "TCCCTATCAGTGGTCGAGA", "TetR repression strength": 0.532}, {"sequence": "TCCCAAAGAGTGGGGGAGA", "TetR repression strength": 0.217}, {"sequence": "TCCCTCTCAGTGCCAGAGA", "TetR repression strength": 0.585}, {"sequence": "TCCCTTTTAGTGAGAGAGA", "TetR repression strength": 0.425}, {"sequence": "TCCCAATCAGTTGAAGAGA", "TetR repression strength": 0.279}, {"sequence": "TCCCACCAAGTGTTCGAGA", "TetR repression strength": 0.311}, {"sequence": "TCCCGTTTAGTATTTGAGA", "TetR repression strength": 0.713}, {"sequence": "TCCCTATAAGTCATTGAGA", "TetR repression strength": 0.498}, {"sequence": "TCCCGGTTAGTGTAGGAGA", "TetR repression strength": 0.172}, {"sequence": "TCCCGGTGAGTGACCGAGA", "TetR repression strength": 0.207}, {"sequence": "TCCCCGCGAGTTGAAGAGA", "TetR repression strength": 0.335}, {"sequence": "TCCCTATCAGTAAGTGAGA", "TetR repression strength": 0.545}, {"sequence": "TCCCTTGCAGTGACCGAGA", "TetR repression strength": 0.315}, {"sequence": "TCCCTAAGAGTGATGGAGA", "TetR repression strength": 0.243}, {"sequence": "TCCCGCGAAGTAAGCGAGA", "TetR repression strength": 0.151}, {"sequence": "TCCCTCGAAGTGATCGAGA", "TetR repression strength": 0.343}, {"sequence": "TCCCGTTCAGTATGGGAGA", "TetR repression strength": 0.106}, {"sequence": "TCCCTCCCAGTCGCGGAGA", "TetR repression strength": 0.291}, {"sequence": "TCCCCAGCAGTGGGCGAGA", "TetR repression strength": 0.125}, {"sequence": "TCCCTCGGAGTCTGTGAGA", "TetR repression strength": 0.215}, {"sequence": "TCCCGAGAAGTGCCTGAGA", "TetR repression strength": 0.178}, {"sequence": "TCCCTTTCAGTTTCAGAGA", "TetR repression strength": 0.206}, {"sequence": "TCCCCGCAAGTTGATGAGA", "TetR repression strength": 0.85}, {"sequence": "TCCCAACTAGTCGAAGAGA", "TetR repression strength": 0.267}, {"sequence": "TCCCGATCAGTGATAGAGA", "TetR repression strength": 0.778}, {"sequence": "TCCCGGATAGTCTTTGAGA", "TetR repression strength": 0.125}, {"sequence": "TCCCGAGAAGTGCAGGAGA", "TetR repression strength": 0.173}, {"sequence": "TCCCGAGTAGTGTGTGAGA", "TetR repression strength": 0.28}, {"sequence": "TCCCCGCGAGTTGTAGAGA", "TetR repression strength": 0.0957}, {"sequence": "TCCCGTGGAGTGCCTGAGA", "TetR repression strength": 0.0904}, {"sequence": "TCCCAATCAGTGTGTGAGA", "TetR repression strength": 0.101}, {"sequence": "TCCCGATGAGTTAGAGAGA", "TetR repression strength": 0.749}, {"sequence": "TCCCTATCAGTGACCGAGA", "TetR repression strength": 0.944}, {"sequence": "TCCCTAACAGTCCACGAGA", "TetR repression strength": 0.205}, {"sequence": "TCCCCTTAAGTTAATGAGA", "TetR repression strength": 0.515}, {"sequence": "TCCCTATCAGTCCTCGAGA", "TetR repression strength": 0.747}, {"sequence": "TCCCTAGAAGTTATGGAGA", "TetR repression strength": 0.315}, {"sequence": "TCCCGTCGAGTAAGTGAGA", "TetR repression strength": 0.219}, {"sequence": "TCCCCTCAAGTCGAGGAGA", "TetR repression strength": 0.125}, {"sequence": "TCCCCCTCAGTTTGCGAGA", "TetR repression strength": 0.518}, {"sequence": "TCCCGTTGAGTATTTGAGA", "TetR repression strength": 0.329}, {"sequence": "TCCCCAGGAGTGGGCGAGA", "TetR repression strength": 0.894}, {"sequence": "TCCCTATCAGTTACTGAGA", "TetR repression strength": 0.698}, {"sequence": "TCCCAACCAGTTTTAGAGA", "TetR repression strength": 0.399}, {"sequence": "TCCCAGAGAGTTAGCGAGA", "TetR repression strength": 0.557}, {"sequence": "TCCCGTTCAGTGAGAGAGA", "TetR repression strength": 0.516}, {"sequence": "TCCCTGTCAGTGCTCGAGA", "TetR repression strength": 0.534}, {"sequence": "TCCCCTCCAGTTCTGGAGA", "TetR repression strength": 0.342}, {"sequence": "TCCCATGGAGTTCGGGAGA", "TetR repression strength": 0.228}, {"sequence": "TCCCAACGAGTCAACGAGA", "TetR repression strength": 0.366}, {"sequence": "TCCCTCTCAGTTAGAGAGA", "TetR repression strength": 0.726}, {"sequence": "TCCCGCTTAGTGAGGGAGA", "TetR repression strength": 0.419}, {"sequence": "TCCCGTAAAGTGTGAGAGA", "TetR repression strength": 0.0929}, {"sequence": "TCCCAGCAAGTGTGTGAGA", "TetR repression strength": 0.1}, {"sequence": "TCCCACTAAGTTATAGAGA", "TetR repression strength": 0.672}, {"sequence": "TCCCTCGGAGTGGGTGAGA", "TetR repression strength": 0.988}, {"sequence": "TCCCCAGAAGTGGTAGAGA", "TetR repression strength": 0.255}, {"sequence": "TCCCGAGGAGTTAACGAGA", "TetR repression strength": 0.535}, {"sequence": "TCCCGTCGAGTGAAAGAGA", "TetR repression strength": 0.69}, {"sequence": "TCCCGGTGAGTATCAGAGA", "TetR repression strength": 0.188}, {"sequence": "TCCCAATAAGTGTAAGAGA", "TetR repression strength": 0.21}, {"sequence": "TCCCGTGTAGTGATCGAGA", "TetR repression strength": 0.209}, {"sequence": "TCCCATAGAGTATGGGAGA", "TetR repression strength": 0.0311}, {"sequence": "TCCCCTATAGTACAGGAGA", "TetR repression strength": 0.792}, {"sequence": "TCCCTTCTAGTATCGGAGA", "TetR repression strength": 0.317}, {"sequence": "TCCCTTTCAGTAGGGGAGA", "TetR repression strength": 0.194}, {"sequence": "TCCCTAAGAGTAAAAGAGA", "TetR repression strength": 0.839}, {"sequence": "TCCCCTCCAGTGAAGGAGA", "TetR repression strength": 0.572}, {"sequence": "TCCCTTCCAGTCATTGAGA", "TetR repression strength": 0.225}, {"sequence": "TCCCCGGCAGTGGTGGAGA", "TetR repression strength": 0.25}, {"sequence": "TCCCTCTCAGTGATAGAGA", "TetR repression strength": 0.866}, {"sequence": "TCCCTATAAGTGGCCGAGA", "TetR repression strength": 0.719}, {"sequence": "TCCCGGATAGTAGCGGAGA", "TetR repression strength": 0.329}, {"sequence": "TCCCGCGTAGTTACCGAGA", "TetR repression strength": 0.161}, {"sequence": "TCCCGTATAGTCTGGGAGA", "TetR repression strength": 0.198}, {"sequence": "TCCCTGGTAGTGACAGAGA", "TetR repression strength": 1.03}, {"sequence": "TCCCATTTAGTTCGGGAGA", "TetR repression strength": 1.09}, {"sequence": "TCCCTGCCAGTATAGGAGA", "TetR repression strength": 0.308}, {"sequence": "TCCCGGACAGTTGGAGAGA", "TetR repression strength": 0.299}, {"sequence": "TCCCGCTAAGTCCGGGAGA", "TetR repression strength": 0.188}, {"sequence": "TCCCCGTGAGTACGTGAGA", "TetR repression strength": 0.226}, {"sequence": "TCCCCTGCAGTGGGGGAGA", "TetR repression strength": 0.225}, {"sequence": "TCCCTTCCAGTTACCGAGA", "TetR repression strength": 0.351}, {"sequence": "TCCCCCGTAGTAGGAGAGA", "TetR repression strength": 0.197}, {"sequence": "TCCCGGGAAGTTGATGAGA", "TetR repression strength": 0.0797}, {"sequence": "TCCCGTCTAGTGCGTGAGA", "TetR repression strength": 0.0665}, {"sequence": "TCCCTGTCAGTGAGAGAGA", "TetR repression strength": 0.444}, {"sequence": "TCCCGGTCAGTCTTTGAGA", "TetR repression strength": 0.165}, {"sequence": "TCCCCGTAAGTGAGAGAGA", "TetR repression strength": 0.149}, {"sequence": "TCCCGTCTAGTGAAGGAGA", "TetR repression strength": 0.315}, {"sequence": "TCCCCCTTAGTTGTCGAGA", "TetR repression strength": 0.307}, {"sequence": "TCCCCGAAAGTCATAGAGA", "TetR repression strength": 0.452}, {"sequence": "TCCCTATAAGTGAGGGAGA", "TetR repression strength": 0.237}, {"sequence": "TCCCTATTAGTGTGTGAGA", "TetR repression strength": 0.219}, {"sequence": "TCCCTATCAGTACCAGAGA", "TetR repression strength": 0.514}, {"sequence": "TCCCTCAAAGTGTACGAGA", "TetR repression strength": 0.165}, {"sequence": "TCCCCAGTAGTCGCTGAGA", "TetR repression strength": 0.311}, {"sequence": "TCCCCATTAGTATTCGAGA", "TetR repression strength": 0.24}, {"sequence": "TCCCTGCAAGTACCTGAGA", "TetR repression strength": 0.308}, {"sequence": "TCCCGTTGAGTATATGAGA", "TetR repression strength": 0.229}, {"sequence": "TCCCTATCAGTCATCGAGA", "TetR repression strength": 0.747}, {"sequence": "TCCCTAGTAGTGATAGAGA", "TetR repression strength": 0.533}, {"sequence": "TCCCTATGAGTGTGAGAGA", "TetR repression strength": 0.252}, {"sequence": "TCCCATGGAGTGTAAGAGA", "TetR repression strength": 0.236}, {"sequence": "TCCCACATAGTATGTGAGA", "TetR repression strength": 1.23}, {"sequence": "TCCCAGTGAGTCCATGAGA", "TetR repression strength": 0.163}, {"sequence": "TCCCAAGCAGTGAAAGAGA", "TetR repression strength": 0.367}, {"sequence": "TCCCGGGAAGTTACAGAGA", "TetR repression strength": 0.0346}, {"sequence": "TCCCTCGAAGTAGGGGAGA", "TetR repression strength": 0.154}, {"sequence": "TCCCGCAGAGTGTAGGAGA", "TetR repression strength": 0.191}, {"sequence": "TCCCGTTCAGTGCTTGAGA", "TetR repression strength": 0.367}, {"sequence": "TCCCTTTTAGTGAATGAGA", "TetR repression strength": 0.889}, {"sequence": "TCCCTGCTAGTGGCAGAGA", "TetR repression strength": 0.119}, {"sequence": "TCCCTATCAGTGGGGGAGA", "TetR repression strength": 0.378}, {"sequence": "TCCCACGTAGTCAATGAGA", "TetR repression strength": 0.157}, {"sequence": "TCCCTGCGAGTGATAGAGA", "TetR repression strength": 0.618}, {"sequence": "TCCCGATCAGTGACCGAGA", "TetR repression strength": 0.715}, {"sequence": "TCCCTAGGAGTAGGAGAGA", "TetR repression strength": 0.268}, {"sequence": "TCCCCCCCAGTCGATGAGA", "TetR repression strength": 0.409}, {"sequence": "TCCCGCATAGTAGGTGAGA", "TetR repression strength": 0.317}, {"sequence": "TCCCGGGGAGTAGCTGAGA", "TetR repression strength": 0.709}, {"sequence": "TCCCAATCAGTGAATGAGA", "TetR repression strength": 0.603}]}]}
